# Only some compounds are listed: those with a hit (about 5% of all), similar ones and a draw of the others.
# UCHL1 block: inhibitors of human UCHL1 deubiquitinase. Ubiquitin carboxyl-terminal hydrolase isozyme L1 (Homo sapiens), P09936. actives 0.2% (n = 47,000). purified UCHL1, Ub-rhodamine cleavage fluorescence. inhibition, % at 20 µM
# USP7 inh: inhibitors of human USP7 deubiquitinase | Ubiquitin carboxyl-terminal hydrolase 7 (Homo sapiens), Q93009 | purified USP7, Ub-rhodamine cleavage fluorescence | inhibition, % at 20 µM | actives 0.3% (n = 47,000) | AID 1645854, 2021
# USP10 inh: inhibitors of human USP10 deubiquitinase; Ubiquitin carboxyl-terminal hydrolase 10 (Homo sapiens), Q14694; purified USP10, Ub-rhodamine fluorescence, 60 min; inhibition, % at 20 µM; actives 1.1% (n = 47,000); AID 1645856, 2021
# USP8 inh: inhibitors of human USP8 deubiquitinase; actives 4.2% (n = 47,000); purified USP8, Ub-rhodamine cleavage fluorescence, 30 min; inhibition, % at 20 µM
# Target sequence (P40818 whole entry, looked up): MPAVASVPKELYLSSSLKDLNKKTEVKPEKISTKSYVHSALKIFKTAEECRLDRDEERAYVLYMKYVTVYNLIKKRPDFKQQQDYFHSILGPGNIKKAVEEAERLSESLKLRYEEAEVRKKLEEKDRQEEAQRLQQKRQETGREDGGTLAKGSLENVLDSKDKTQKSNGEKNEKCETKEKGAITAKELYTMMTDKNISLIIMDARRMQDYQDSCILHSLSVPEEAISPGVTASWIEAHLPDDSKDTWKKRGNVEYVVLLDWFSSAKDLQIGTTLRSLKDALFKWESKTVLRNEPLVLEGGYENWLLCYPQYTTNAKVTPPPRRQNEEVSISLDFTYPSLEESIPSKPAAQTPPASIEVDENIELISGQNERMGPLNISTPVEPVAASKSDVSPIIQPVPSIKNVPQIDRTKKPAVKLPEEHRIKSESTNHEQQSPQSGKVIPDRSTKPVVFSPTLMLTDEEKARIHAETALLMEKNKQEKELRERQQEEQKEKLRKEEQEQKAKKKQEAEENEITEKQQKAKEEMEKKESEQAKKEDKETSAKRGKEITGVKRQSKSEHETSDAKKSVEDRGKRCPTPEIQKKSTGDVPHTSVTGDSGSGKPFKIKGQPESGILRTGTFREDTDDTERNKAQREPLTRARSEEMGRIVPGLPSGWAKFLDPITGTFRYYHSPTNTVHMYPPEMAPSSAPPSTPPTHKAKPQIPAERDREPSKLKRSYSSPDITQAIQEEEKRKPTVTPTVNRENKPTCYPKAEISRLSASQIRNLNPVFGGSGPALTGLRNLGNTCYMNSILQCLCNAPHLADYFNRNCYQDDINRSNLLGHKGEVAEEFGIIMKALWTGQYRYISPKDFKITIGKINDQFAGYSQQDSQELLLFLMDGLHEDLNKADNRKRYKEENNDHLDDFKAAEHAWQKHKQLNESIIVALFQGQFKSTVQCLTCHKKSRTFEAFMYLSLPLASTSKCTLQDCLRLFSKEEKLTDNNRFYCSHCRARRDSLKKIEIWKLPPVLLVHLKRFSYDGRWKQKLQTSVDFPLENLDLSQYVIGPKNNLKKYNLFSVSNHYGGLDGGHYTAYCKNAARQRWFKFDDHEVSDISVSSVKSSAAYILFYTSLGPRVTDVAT
# An asterisk follows results filed as active. Cut-off read from the data, not from the text of the source: active = inhibition above about 30%; inactive = the rest.
SMILES,UCHL1 block,USP7 inh,USP10 inh,USP8 inh
COc1cccc2c1NC(=O)C21CCN(C(=O)Nc2cccc3ccccc23)CC1,20,-19,3,97*
O=C1CSC(c2ccc(Cl)cc2)c2c(n(C3CCCC3)[nH]c2=O)N1 (centres undefined),1,7,12,25
CO[C@@H]1C[C@H]2C=C[C@H]3[C@H]4O[C@]2(/C(C)=C/[C@@H](C)[C@@H]([C@H](C)O)OC1=O)[C@@H]3[C@H](O)[C@@H](C)[C@H]4OC(=O)c1ccc[nH]1,-2,-6,0,-1
O=c1c2ccccc2nc(CSc2cccc(Cl)c2Cl)n1-c1ccccc1,-2,0,21,30*
CN(C)[C@@H]1C(=O)C(C(N)=O)=C(O)[C@@]2(O)C(=O)C3=C(O)c4c(O)cccc4[C@@](C)(O)C3[C@H](O)[C@@H]12 (some centres undefined),90*,89*,62*,50*
Oc1ccc2cc(Br)ccc2c1CN1CC=C(c2ccccc2)CC1,1,2,2,44*
Cn1c(=O)c2ncnnc2n(C)c1=O,50*,-68,89*,98*
CC(C)CCN1C[C@H]2C[C@H](C(=O)Nc3cccnc3)[C@@H](C1)O2,-1,-3,10,-31
CCOC(=O)[C@@H]1[C@@H](c2ccccc2)CN2CCN(C(=O)OC)C[C@H]12,-2,-1,-7,-4
CC(C)=CCCC1(C)C=Cc2c(O)c3c(c(CC=C(C)C)c2O1)O[C@]12C(=C[C@@H]4CC1C(C)(C)O[C@@]2(C/C=C(/C)C(=O)O)C4=O)C3=O (some centres undefined),64*,84*,75*,70*
CO[C@H]1/C=C/C=C\C=C\C[C@H](OC(=O)[C@@H](C)NC(=O)C2CCCCC2)[C@H](C)[C@@H](O)/C(C)=C\CCc2cc(O)cc(c2O)NC(=O)C1,3,0,-4,-4
C/C=C1/CN2[C@H]3C[C@@]45c6ccccc6N[C@@H]4[C@@H]2C[C@H]1C3(C(=O)OC)[C@@H]5O (some centres undefined),-11,-9,-4,6
CO[C@H]1[C@@H](O)[C@H](C)O[C@H](O[C@H]2[C@H](Oc3cccc4c(O)c5c(=O)oc6ccc(C)c7c(=O)oc(c34)c5c67)O[C@H](C)[C@H](O)[C@@H]2O)[C@@H]1O,-162,-160,-15,-329
O=C(c1ccc(Cl)cc1)N1CCCN(c2nc3ccc(Cl)cc3s2)CC1,2,-134,-2,-17
c1cc(-c2nccc(CN3CCCC4(CCCCC4)C3)n2)ccn1,1,-1,0,37*
Oc1ccc2ccccc2c1CN1CC=C(c2ccccc2)CC1,-1,8,0,35*
COc1c(Cl)ccc2c(=O)c3c(O)c4c5c(c3oc12)OCO[C@H]5[C@@H](OC)c1cc2c(c(O)c1-4)C(=O)N(C)[C@H](OC)[C@@H]2O,6,2,2,6
N#Cc1ccc(COC(=O)C(O)(c2ccccc2)c2ccccc2)cc1,6,-106,6,5
CN1CC[C@@H]2[C@H](C1)CN2C(=O)Nc1ccc(F)cc1,0,1,-2,3
CCC(CC)n1[nH]c(=O)c2c1NC(=O)CSC2c1ccc2c(c1)OCO2 (centres undefined),-1,10,5,43*
O=C(c1cc(Cl)c(Cl)[nH]1)c1cc(Cl)cc(Cl)c1O,-3,-10,40*,8
C/C=C1/CN2CC[C@]34C(=C(C(=O)OC)[C@H]1C[C@H]23)Nc1c(O)cccc14,-4,-1,-4,86*
O=C(CN1CC=C(c2ccccc2)CC1)Nc1ccc2c(c1)OCO2,2,3,-2,8
Cc1ccc(C2SCC(=O)Nc3c2c(=O)[nH]n3C2CCCCC2)cc1 (centres undefined),1,23,20,88*
